Source: PubChem BioAssay (National Center for Advancing Translational Sciences (NCATS))
VP16 counter – Gal4-VP16 reporter inhibition counter-screen. 310,000 compounds, 3.5% hits. Potency, µM (top dose mostly 53.6 µM), without a hit: at the top dose activity, negative = inhibition, actives largely listed as inhibitors. Drosophila S2 Gal4-VP16 UAS-luciferase, luminescence, 20 h;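 further: Gal4-VP16 expression switched on by copper sulfate through the metallothionein promoter; on the % scale 0 is the no-effect control and ±100 the full control effect; nearly all actives have a fitted effect of over 50% in size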
ATXN viability – viability counter-screen for ATXN expression inhibitors; S2 cells (HEK-293 line with an ATXN2-luciferase reporter) viability, CellTiter-Fluor protease fluorescence, 24 h; Potency, µM (top dose mostly 56.7 µM), hits mostly cytotoxic; 400,000 compounds, 0.49% hits; AID 651635; further: nearly all actives have a fitted effect of over 40% in size
TGFb SMAD3 inh – inhibitors of TGF-b signaling; Potency, µM (doses to about 46.1 µM), without a hit: at the highest dose activity, negative = inhibition, most hits filed as inhibitors; HepG2 CAGA-GFP TGF-b/SMAD3 reporter, GFP fluorescence, 18 h; TGF-beta stimulated, 500 pg/mL final; 410,000 compounds, 1.2% hits; further: on the % scale 0 is the no-effect control and ±100 the full control effect; nearly all actives have a fitted effect of over 65% in size
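First, reporter cells (HEPG2 CAGA-GFP) rested 2 h at 37 degrees C. Next, compounds were pinned in and TGF-beta added to 500 pg/mL final. After 18 h, GFP was imaged per cell and summed per well.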
ATXN2 expr inh – ATXN2 expression inhibition. HEK-293 ATXN2-luciferase reporter, luminescence, 24 h. Potency, µM (doses to about 57 µM), inactives show at the highest dose activity change, negative = inhibition, actives largely listed as inhibitors. 360,000 compounds, 0.72% hits; further: on the % scale 0 is the no-effect control and ±100 the full control effect; nearly all actives have a fitted effect of over 55% in size
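qHTS (up to 57 uM final) was run with 24 h compound exposure of reporter cells at 37 °C. Each well was multiplexed: SteadyGlo luminescence measured ATXN2-luciferase expression after a fluorogenic Gly-Phe-AFC viability readout (25 uM final).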
HepG2 viability – HepG2 cytotoxicity, counter-screen for TGF-b inhibitors; Potency, µM (highest dose often 46.1 µM), without a hit: at the highest dose activity change, negative = cytotoxicity, actives largely listed as cytotoxic; AID 588856; 410,000 compounds, 0.76% hits; HepG2 CAGA-GFP viability, ATP luminescence, 18 h
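CellTiter-Glo luminescence gave cytotoxicity after 18 hours at 37 degrees C. The cells were HepG2 CAGA-GFP in 1% FBS DMEM, stimulated with 500 pg/mL TGF-beta after compound addition. %Activity was normalised to no-cell wells (complete cell-killing) and DMSO (no toxicity), and curves were fitted and classified.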
RORgamma inh – blocks mouse ROR gamma transcriptional activity. Potency, µM (series often up to 53.6 µM), for inactives: at the top dose activity change, negative = inhibition, actives largely listed as inhibitors. Drosophila S2 Gal4-RORgamma UAS-luciferase reporter, 20 h. P51450. 310,000 compounds, 5.4% hits; further: on the % scale 0 is the no-effect control and ±100 the full control effect; nearly all actives have a fitted effect of over 60% in size
Target sequence (P51450 whole entry, looked up, the tested form may be a part): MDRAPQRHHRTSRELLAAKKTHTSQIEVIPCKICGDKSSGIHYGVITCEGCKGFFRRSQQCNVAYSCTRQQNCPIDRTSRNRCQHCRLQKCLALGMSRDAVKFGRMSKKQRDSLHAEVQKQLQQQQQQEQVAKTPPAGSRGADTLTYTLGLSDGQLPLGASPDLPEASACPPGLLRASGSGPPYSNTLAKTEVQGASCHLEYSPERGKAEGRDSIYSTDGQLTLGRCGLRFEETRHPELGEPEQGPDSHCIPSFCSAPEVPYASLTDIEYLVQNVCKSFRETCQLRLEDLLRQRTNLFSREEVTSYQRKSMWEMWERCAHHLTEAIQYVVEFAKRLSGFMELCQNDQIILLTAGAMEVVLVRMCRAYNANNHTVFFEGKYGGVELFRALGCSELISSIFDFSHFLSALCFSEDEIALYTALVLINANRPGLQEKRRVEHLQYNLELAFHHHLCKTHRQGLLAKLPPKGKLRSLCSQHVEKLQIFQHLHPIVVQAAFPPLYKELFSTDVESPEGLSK
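Using a luciferase readout, inhibitors were identified by reduced reporter activity in Drosophila cells coexpressing a copper-inducible Gal4–ROR gamma fusion and UAS-driven Photinus luciferase, incubated 20 hr after 700 uM copper sulfate.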
* = called active by the depositor; [ ] = dose if it differs, or a comment. A selection: hits, their analogues and other compounds. The true share with any hit is near 6.1%. The call rests on the fitted dose curve; in most records, active means well fitted curve in the direction sought with a large enough effect; inconclusive means small, poorly fitted or top-dose-only effect, or another doubt; inactive means no such curve, though single readings can be large; an effect the other way counts as inactive or inconclusive. Potency means the concentration at half of the fitted maximal effect.

What do the screens show for `Cc1c(Cl)cccc1NC(=S)NCCN1CCOCC1`?
VP16 counter: -10.1%; ATXN viability: inconclusive; TGFb SMAD3 inh: -2.7%; ATXN2 expr inh: 3.1%; HepG2 viability: 13.5%; RORgamma inh: inconclusive

Results for Cc1cc(C)n2nc(CNS(=O)(=O)c3ccccc3)nc2n1 ?
ATXN viability: inactive; TGFb SMAD3 inh: 8.4%; ATXN2 expr inh: 4.8%; HepG2 viability: -19.1%

How did O=C(COc1ccc(Cl)cc1)Nc1nnc(-c2ccc3c(c2)CCCC3)o1 do in these assays?
VP16 counter: inconclusive; ATXN viability: inactive; TGFb SMAD3 inh: -15.2%; ATXN2 expr inh: 31.9%; HepG2 viability: -24.7%; RORgamma inh: -75.2%

Results for N#Cc1c(NC(=S)NC(=O)c2ccccc2)sc2c1CCCC2 ?
VP16 counter: 10µM*; ATXN viability: inactive; TGFb SMAD3 inh: -5.8%; ATXN2 expr inh: 41.3%; HepG2 viability: 3.8%; RORgamma inh: 6.31µM*

Results for CCCCOc1ccc(Cn2c(=O)sc3ccccc32)cc1 ?
ATXN viability: inactive; TGFb SMAD3 inh: inconclusive; ATXN2 expr inh: 8.5%; HepG2 viability: -19.1%

Results for COc1ccc(Cc2nnc(NC(=O)CSc3ccc(C)cc3)s2)cc1OC ?
VP16 counter: inconclusive; ATXN viability: inactive; TGFb SMAD3 inh: 11.0%; ATXN2 expr inh: -1.1%; HepG2 viability: -1.7%; RORgamma inh: 11.2µM*

How did N/C(Cc1ccc(Cl)cc1Cl)=N\OC(=O)c1ccccc1 do in these assays?
VP16 counter: -1.9%; ATXN viability: inconclusive; TGFb SMAD3 inh: -4.3%; HepG2 viability: -29.9%; RORgamma inh: 12.6µM*

How did CCc1ccc(NC(=O)C2CCCN(S(=O)(=O)c3cccc4cccnc34)C2)cc1 (configuration not stated) do in these assays?
TGFb SMAD3 inh: 10µM*; HepG2 viability: -7.8%

What do the screens show for `Cc1cccc(C(=O)NCC(c2ccco2)S(=O)(=O)c2cccs2)c1` (configuration not stated)?
TGFb SMAD3 inh: -20.5%; HepG2 viability: -14.5%

Results for C/C(=N/Nc1ccnc2cc(Cl)ccc12)c1ccc(N)cc1 ?
ATXN viability: 25.1µM*; TGFb SMAD3 inh: inconclusive; ATXN2 expr inh: 0.0%; HepG2 viability: -47.4%

Results for O=Cc1cccc(Oc2ccc([N+](=O)[O-])cc2[N+](=O)[O-])c1 ?
VP16 counter: 3.2%; ATXN viability: inconclusive; TGFb SMAD3 inh: -15.4%; ATXN2 expr inh: -9.1%; HepG2 viability: -24.1%; RORgamma inh: 14.1µM*

What do the screens show for `NS(=O)(=O)c1ccc(NC2=CC(=O)c3ccccc3C2=O)cc1`?
ATXN2 expr inh: -15.7%

How did CC(C)=CCC/C(C)=C/CNC(=O)C[C@H]1C[C@H](C(=O)N2CCOCC2)[C@@]2(C)c3[nH]c4cc(CCC(=O)N(C)C)ccc4c3CCN2C1=O do in these assays?
ATXN viability: inconclusive; TGFb SMAD3 inh: inconclusive; ATXN2 expr inh: inconclusive; HepG2 viability: -21.6%

How did CCN(CC)S(=O)(=O)c1ccc(N/N=C/c2ccc(O)cc2O)nc1 do in these assays?
VP16 counter: inconclusive; ATXN viability: inconclusive; TGFb SMAD3 inh: -4.9%; ATXN2 expr inh: 2.82µM*; HepG2 viability: -18.0%; RORgamma inh: 14.1µM*

How did Cc1ccc(NC(=O)CSc2nnc(C)n2-c2ccccc2)cc1 do in these assays?
VP16 counter: -2.7%; ATXN viability: inactive; TGFb SMAD3 inh: 17.8%; ATXN2 expr inh: 2.1%; HepG2 viability: 9.7%; RORgamma inh: -2.5%

Results for CN1C(C(=O)c2ccccc2)=C(NC(=O)c2ccc(F)cc2)c2ccccc2S1(=O)=O ?
ATXN viability: inactive; TGFb SMAD3 inh: -2.6%; ATXN2 expr inh: -6.7%; HepG2 viability: -3.2%

Results for CC(C1CC2CCC1C2)n1c(-c2ccco2)n[nH]c1=S (configuration not stated) ?
VP16 counter: 6.31µM*; ATXN viability: inconclusive; TGFb SMAD3 inh: inconclusive; ATXN2 expr inh: -0.9%; HepG2 viability: -11.0%; RORgamma inh: 1.26µM*

Results for CCCN1CCN(CCNC(=O)Nc2cc(C)ccc2OC)CC1 ?
ATXN viability: inactive; TGFb SMAD3 inh: inconclusive; ATXN2 expr inh: -10.6%; HepG2 viability: -0.4%

Results for CCc1cc2c(N3CCN(C(=O)c4ccco4)CC3)ncnc2s1 ?
VP16 counter: -7.3%; ATXN viability: inactive; TGFb SMAD3 inh: 6.9%; ATXN2 expr inh: 2.4%; HepG2 viability: 2.7%; RORgamma inh: inconclusive

How did COc1ccccc1Nc1nc(N)nc(CN2CCC(C)CC2)n1 do in these assays?
VP16 counter: -6.4%[10 µM]; ATXN viability: inactive; TGFb SMAD3 inh: -2.0%; ATXN2 expr inh: -20.1%; HepG2 viability: -38.0%; RORgamma inh: inconclusive

How did COc1ccc(C(=O)Nc2ccccc2C(=O)N/N=C/c2ccco2)cc1 do in these assays?
VP16 counter: 10µM*; ATXN viability: inconclusive; TGFb SMAD3 inh: -6.1%; ATXN2 expr inh: 0.4%; HepG2 viability: -67.4%; RORgamma inh: 2µM*

How did Cn1c(-c2ccccc2)c(C(=O)CCl)c2ccccc21 do in these assays?
VP16 counter: inconclusive; ATXN viability: 7.52µM*; TGFb SMAD3 inh: inconclusive; ATXN2 expr inh: inconclusive; HepG2 viability: -55.4%; RORgamma inh: 7.08µM*

How did Cc1cc2ncn(CCOc3ccccc3)c2cc1C do in these assays?
VP16 counter: -29.6%; ATXN viability: inactive; TGFb SMAD3 inh: 0.0%; ATXN2 expr inh: 39.2%; HepG2 viability: -7.6%; RORgamma inh: 12.6µM*

What do the screens show for `O=C(O)CCSCC(=O)c1ccc2c(c1)OCCO2`?
VP16 counter: 3.55µM*; ATXN viability: inactive; TGFb SMAD3 inh: -14.4%; ATXN2 expr inh: -25.8%; HepG2 viability: -15.2%; RORgamma inh: 2µM*

How did O=C(O)Cc1c[nH]c2ccccc12 do in these assays?
ATXN viability: inactive; TGFb SMAD3 inh: -1.1%; ATXN2 expr inh: -1.4%; HepG2 viability: -3.8%

What do the screens show for `Nn1cnnc1SC1CCCCC1NS(=O)(=O)c1ccccc1` (configuration not stated)?
VP16 counter: 8.91µM*; ATXN viability: inactive; TGFb SMAD3 inh: 23.8%; ATXN2 expr inh: -3.3%; HepG2 viability: 0.2%; RORgamma inh: -16.3%

How did Cc1ccc(/C=N/n2c(-c3cccc(Cl)c3)n[nH]c2=S)o1 do in these assays?
VP16 counter: inconclusive; ATXN viability: inactive; TGFb SMAD3 inh: 3.6%; ATXN2 expr inh: -30.3%; HepG2 viability: -76.7%; RORgamma inh: 5.01µM*

How did O=C(NCCO)c1ccc(-c2nnc(Nc3ccc(OC(F)(F)Cl)cc3)c3ccccc23)cc1 do in these assays?
ATXN viability: inactive; TGFb SMAD3 inh: 11.2µM*; ATXN2 expr inh: inconclusive; HepG2 viability: -78.2%
